# Laboratory results from PubChem BioAssay AID1565 (Sanford-Burnham Center for Chemical Genomics, 2009).
# About 3,200 (1.1%) of roughly 290,000 compounds were called active. The full list was thinned out, with actives kept by preference. Values without a mark were called inactive. Cut-off read from the data, not from the text of the source: active = inhibition above about 60%; inactive = the rest.
# Biological target: Phosphoethanolamine/phosphocholine phosphatase (Homo sapiens) (UniProt Q8TCT1)
# Sequence (Q8TCT1 whole entry, looked up): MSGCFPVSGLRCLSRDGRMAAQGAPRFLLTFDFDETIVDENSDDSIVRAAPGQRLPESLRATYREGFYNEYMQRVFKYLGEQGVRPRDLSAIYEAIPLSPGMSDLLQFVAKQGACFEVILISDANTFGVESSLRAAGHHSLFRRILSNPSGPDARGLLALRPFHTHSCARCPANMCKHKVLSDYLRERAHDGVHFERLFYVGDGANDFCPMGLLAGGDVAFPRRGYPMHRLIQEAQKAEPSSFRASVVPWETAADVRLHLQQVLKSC
# Experiment: PubChem AID 1565
# Settings: recombinant PHOSPHO1, absorbance phosphatase assay; at 13.3 µM; active compounds read high
row,SMILES,inhibition
1,COCc1cc(OC(=O)N(C)C)nc(-c2ccc(C)c(Cl)c2)n1,20.3%
2,O=C(O)c1ccccc1NC(=O)C1C2CCC(O2)C1C(=O)O (stereo not given),28.7%
3,COc1cccc(N2C(=O)NC(=O)/C(=C\c3ccc([N+](=O)[O-])s3)C2=O)c1,-60.1%
4,COc1ccccc1N=Nc1c(O)[nH]c(=S)[nH]c1=O,11.7%
5,Cc1cccc(NC(=O)N2CC3CC(C2)c2cccc(=O)n2C3)c1 (stereo not given),41.8%
6,Cc1nc2ccccn2c1P(=S)(N1CCCCC1)N1CCCCC1,15.2%
7,c1ccc(CCNC2CCCCCC2)cc1,31.6%
8,O=c1[nH]c(CN2CC=C(c3ccccc3)CC2)nc2scc(-c3cccs3)c12,50.8%
9,COc1ccccc1N=C1SCCCN1C,85.5% (active)
10,Cc1cc(=O)oc2c(C)c(OCC(=O)N3CCN(Cc4ccc5c(c4)OCO5)CC3)ccc12,27.9%
11,Cc1ccc(-n2c(-c3ccc([N+](=O)[O-])cc3)nc3ccccc3c2=O)cc1,-3.5%
12,CCN(CC)CCOC(=O)c1cc2cc(COC)ccc2o1,94.9% (active)
13,Cc1ccc(-c2nc3ccccc3c(=O)n2-c2ccc(Br)cn2)cc1,68.6% (active)
14,COc1ccc(N2C(=O)/C(=C/c3ccco3)C(=O)NC2=S)cc1,-112%
15,O=[N+]([O-])c1ccc(C2C3C(c4ccccc4)=NC4(CCCCC4)N32)cc1 (stereo not given),64.6% (active)
16,C[N+]12CN3CN(CN(C3)C1)C2,-34.4%
17,O=c1c2ccccc2nc(/C=C/c2ccc(F)cc2)n1-c1ccccc1O,38.1%
18,COc1ccc(Br)cc1CNCCc1cccc(Cl)c1,13.9%
19,CC1=CC(=Cc2sc3ccccc3[n+]2C)C=C(C)O1,5.9%
20,COc1cccc(CN2CCCC(C(=O)c3ccccc3SC)C2)c1O (stereo not given),12.9%
21,O=c1c2ccccc2nc(-c2ccccc2)n1-c1ccccn1,32.4%
22,CCOC(=O)c1c(-c2ccccc2)oc2ccc(OC(=O)N(C)C)cc12,-3.7%
23,O=c1c2ccccc2nc(-c2ccco2)n1-c1ccc(Br)cn1,-3.3%
24,CC(C)(C)c1ccc(OC(=O)N2CCCCC2)cc1,27.4%
25,COC(=O)N(c1ccc(OC)cc1)P1(=S)OCCC(C)O1 (stereo not given),65.4% (active)
